The values that follow come from PubChem BioAssay AID2685 (National Center for Advancing Translational Sciences (NCATS), 2010).

The campaign covered roughly 320,000 compounds. About 2,100 (0.66%) were called active. Inconclusive results (about 53%) are left out. Calls come from the whole dose curve; as a rule, active = well fitted inhibition curve with a large enough effect in the signal ratio, with a control signal flat (not every such curve was filed as active); inconclusive = small, poorly fitted or top-dose-only effect, or effect the other way, or a change in a side signal; inactive = flat fitted curve, though single readings scatter; the % refers to the signal ratio. For the sample, actives were picked, then their nearest neighbours and some compounds at random.
Potency is the fitted concentration of half-maximal effect.

The assay is described as follows: qHTS Assay for Lipid Storage Modulators in Drosophila S3 Cells.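 For cell number change: cells counted by Cell Tracker Red CMTPX staining in the red channel.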 To be noted: BODIPY lipid droplet fluorescence, 18-24 h, cells fed with added oleic acid; cell number change: measured here: cell count max response; series mostly up to 46.1 µM. The gist of the method:
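Drosophila S3 cells loaded with oleic acid (400 uM, as added) and compounds at several concentrations; lipid droplets imaged by 488-nm laser-scanning cytometry, 500–530 nm intensity and object ratio to cell channel. Percent activity normalized to 20 uM Triacsin C.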
Regarding `O=C1NC(=O)C(Cc2cccs2)C(=O)N1`, the Potency is 25.9 µM (active) and the cell number change was -13%.

`COc1ccc(CN2C(=O)NC(=O)/C(=C/c3ccc([N+](=O)[O-])s3)C2=O)cc1`: the Potency result is “inactive” and the cell number change turned out to be 7.76%.

For the compound `COc1ccc(CC(C)NC2CCCCCC2)cc1` (configuration not stated), the Potency entry was “inactive” and the cell number change is -21%.

In the case of `CCC1CCCCN1CC(=O)c1ccc(OC(F)F)cc1` (configuration not stated), the Potency entry was “inactive” and the cell number change was found to be 2.66%.

As to `Cc1cc(NCCN)nc2ccccc12`, the Potency result is “inactive” and the cell number change was 15.7%.

As to `COc1ccc(OC)c(NP(=O)(Oc2ccc(Cl)cc2)Oc2ccc(Cl)cc2)c1`, the Potency entry was “inactive” and the cell number change was 16.2%.

As for `CCN(CC)CCN=Cc1c(O)n(C2CCCCCC2)c(=O)[nH]c1=O`, the Potency is 18.4 µM (active) and the cell number change is -10.3%.

Take `Cc1cc2oc(=O)cc(-c3cc4ccccc4o3)c2cc1OC(=O)N(C)C`: the Potency was 18.4 µM (active) and the cell number change was found to be 20.3%.

For `CSc1ccccc1C(=O)C1CCCN(Cc2cccc(C)n2)C1` (configuration not stated), the Potency result was “inactive” and the cell number change came out at 5.61%.

For the compound `O=C(CN1C(=O)CN=C(c2ccccc2)c2ccccc21)NCc1ccco1`, the Potency result is “inactive” and the cell number change came to 7.88%.

Turning to `O=P(O)(O)Oc1ccccc1P(=O)(c1ccccc1)c1ccccc1`, the Potency entry was “inactive” and the cell number change is 13.5%.

Turning to `N#Cc1c(N2CCNCC2)nc(-c2ccco2)c2c1CCCC2`, the Potency result was “inactive” and the cell number change is 11.9%.

Consider `CCN(CC)C(=O)c1ccc(NC(=O)c2cn(-c3ccccc3)nc2-c2ccc(OC)cc2)cc1`, for which the Potency was 2.31 µM (active) and the cell number change was -6.07%.

On to `Cc1ccc(N2C(=O)/C(=C/c3ccc(CN(CCC#N)S(C)(=O)=O)o3)C(=O)NC2=S)cc1`, for which the Potency entry was “inactive” and the cell number change came to 9.59%.

For the compound `OC1(CN2CCOCC2)C2CC3CC(C2)CC1C3` (configuration not stated), the Potency was 8.2 µM (active) and the cell number change is -6.79%.

On to `COC(=O)C1=C(c2ccccc2OCc2ccccc2)C[C@@H]2CC[C@H]1N2C(=O)NCc1ccccc1`, for which the Potency entry was “inactive” and the cell number change was -13.3%.

As for `CCN(CC)C(=O)c1ccc(NC(=O)c2ccc(-c3nn(C)c(=O)c4ccccc34)cc2)cc1`, the Potency entry was “inactive” and the cell number change is 4.89%.

For `COc1cccc(CNCCc2ccccc2)c1OC`, the Potency entry is “inactive” and the cell number change was found to be 7.84%.

Take `Cc1ccccc1-n1c(O)c(C(c2ccncc2)c2c(O)n(-c3ccccc3C)c(=O)[nH]c2=O)c(=O)[nH]c1=O`: the Potency entry is “inactive” and the cell number change was 5.35%.

With `CCN(CC)C(=O)c1ccc(NC(=O)COc2ccc(-c3nn(C)c(=O)c4ccccc34)cc2)cc1`, the Potency entry was “inactive” and the cell number change was -2.38%.

For the compound `FC(F)(F)c1ccc(CNCCc2ccc3c(c2)OCO3)cc1`, the Potency result is “inactive” and the cell number change is 20.8%.

`Cc1ccc2[nH]c3c(c2c1)CN(C(=O)CN1C[C@H]2C[C@@H](C1)c1cccc(=O)n1C2)CC3`: the Potency entry is “inactive” and the cell number change was 14.9%.

As for `C[C@]12CCC3[C@@H](CC[C@H]4C[C@@H](O)CC[C@]34C)C1CCC2=O` (some centres not stated), the Potency result is “inactive” and the cell number change stood at 15.3%.

Turning to `CN(C)CCN=Cc1c(O)n(C2CCCCCC2)c(=O)[nH]c1=O`, the Potency result was “inactive” and the cell number change was 6.67%.

Consider `COc1ccc(-n2c(CN3CCOCC3)nc3ccccc3c2=O)c(OC)c1`, for which the Potency entry is “inactive” and the cell number change is -3.52%.

On to `CCN(CC)CCN=Cc1c(O)n(CCc2ccccc2)c(=O)[nH]c1=O`, for which the Potency entry was “inactive” and the cell number change stood at 12.9%.

As for `Cc1cc(N2CCN(C)CC2)nc2ccccc12`, the Potency result was “inactive” and the cell number change was 21.8%.

On to `O=C(c1ccc2c(c1)OCO2)C1CCCN(Cc2ccccn2)C1` (configuration not stated), for which the Potency result is “inactive” and the cell number change was determined as 1.62%.

Consider `CCC1CCCCN1C(=O)Cn1c(=O)oc2ccccc21` (configuration not stated), for which the Potency was 1.46 µM (active).

Regarding `CSc1nc(N2CCN(C)CC2)c2ccccc2n1`, the Potency result was “inactive” and the cell number change was determined as 12%.

Turning to `CN1C2CCC1CC(OC(=O)c1ccc(Cl)cc1)C2` (configuration not stated), the Potency entry was “inactive” and the cell number change worked out at 1.41%.

As to `C/C=C1/CC(C)C(C)(O)C(=O)OCC2CCN3CCC(OC1=O)C23` (configuration not stated), the Potency entry is “inactive” and the cell number change was 3.31%.

`Fc1ccccc1CNC1CN2CCC1CC2` (configuration not stated): the Potency result is “inactive” and the cell number change is 4.51%.

Regarding `CCCCCCn1c(=O)c(C(=O)Nc2ccncc2)c(O)c2ccccc21`, the Potency result is “inactive” and the cell number change worked out at 15.2%.

Regarding `Cc1ccc(N=Cc2c(O)n(C)c(=O)n(C)c2=O)cc1`, the Potency entry was “inactive” and the cell number change stood at -14%.

Take `CC1(C)CC(n2[nH]c(=O)c3c2NC(=O)CSC3c2ccc(F)cc2)CCO1` (configuration not stated): the Potency result is “inactive” and the cell number change was 1.16%.

Turning to `COC(=O)C1=CO[C@@H](C)[C@@H]2CN3CC[C@]4(C(=O)Nc5ccccc54)[C@@H]3C[C@H]12`, the Potency entry was “inactive” and the cell number change stood at -15.3%.

As for `O=c1[nH]c(=O)n(CCC2=CCCCC2)c(O)c1/C=N/N1CCOCC1`, the Potency entry is “inactive” and the cell number change is 8.55%.

With `O=C(COc1ccccc1Cl)N1CCCC(N2CCN(c3ccc(F)cc3)CC2)C1` (configuration not stated), the Potency result was “inactive” and the cell number change is -2.12%.

For the compound `COC(=O)C1=C(c2ccc(OC(F)(F)F)cc2)C[C@@H]2CC[C@H]1N2C(=O)NCCOc1ccccc1Cl`, the Potency entry was “inactive”.

For `O=c1[nH]c(=O)n(C2CCCCC2)c(O)c1C=NCCCn1ccnc1`, the Potency entry is “inactive” and the cell number change worked out at 17.5%.

`Cc1ccc(-c2cc(-c3ccc(C)cc3)[n+](-c3ccc(C(=O)O)cc3)c(-c3ccc(C)cc3)c2)cc1`: the Potency result was “inactive” and the cell number change is 12.1%.

Consider `C#CC[N+]1(C)[C@@H]2CC(OC(=O)C(CO)c3ccccc3)C[C@H]1C(O)C2` (some centres not stated), for which the Potency result is “inactive” and the cell number change was found to be 7.57%.

`COc1ccc(CC(C)NCCc2ccc(OC)c(OC)c2)cc1` (configuration not stated): the Potency entry is “inactive” and the cell number change was 5.07%.

Turning to `O=C1NC(=O)C(CCc2ccncc2)(Cc2ccc(OCc3ccccc3)cc2)C(=O)N1`, the Potency entry was “inactive” and the cell number change was determined as 9.1%.

On to `Cc1cccc(-n2c(-c3ccc([N+](=O)[O-])cc3)nc3ccccc3c2=O)c1`, for which the Potency entry was “inactive” and the cell number change is -0.157%.

In the case of `COC(=O)C1=C(c2ccc(-c3ccccc3)c(F)c2)C[C@@H]2CC[C@H]1N2C(=O)NCCOc1ccccc1`, the Potency entry is “inactive” and the cell number change was found to be -7.31%.

In the case of `COc1cc(/C=C2\C(=O)NC(=O)N(c3ccccc3)C2=O)cc(OC)c1OC`, the Potency was 0.731 µM (active).

As to `Cc1ccccc1-n1c(/C=C/c2ccccn2)nc2ccccc2c1=O`, the Potency result was “inactive” and the cell number change was found to be 15.7%.

As for `O=c1c2ccccc2nc(/C=C/c2ccccn2)n1-c1ccccc1`, the Potency entry was “inactive” and the cell number change was 5.25%.

In the case of `CCOC(=O)c1cccc(-[n+]2c(-c3ccccc3)cc(-c3ccccc3)cc2-c2ccccc2)c1`, the Potency is 13 µM (active) and the cell number change was determined as -29.7%.

In the case of `Cc1ccc(CN2C(=O)CN=C(c3ccccc3)c3ccccc32)cc1`, the Potency is 10.3 µM (active) and the cell number change amounted to 11.7%.

In the case of `O=C(Cn1c(=O)n(CC2CS2)c2ccccc21)N1CCCCCC1` (configuration not stated), the Potency entry is “inactive” and the cell number change stood at 9.44%.

Regarding `O=C(Nc1ccc(F)cc1)N1CC2CC(C1)c1cccc(=O)n1C2` (configuration not stated), the Potency result is “inactive” and the cell number change worked out at -3.93%.

Turning to `CCCCn1c(O)c(C(C)=NCCc2ccccc2)c(=O)[nH]c1=O`, the Potency result was “inactive”.

Take `O=C(Nc1ccc(Cl)cc1)N1CC2CC(C1)c1cccc(=O)n1C2` (configuration not stated): the Potency was 1.84 µM (active) and the cell number change was -2.6%.

As to `O=C(Nc1cccc(Cl)c1)N1C[C@H]2C[C@@H](C1)c1cccc(=O)n1C2`, the Potency entry is “inactive” and the cell number change amounted to -7.76%.

On to `CNP1(NC)=NC(C(F)(F)F)=NC(C(F)(F)F)=N1`, for which the Potency entry is “inactive”.

As for `COc1ccc(N2CCN(Cc3nc4ccccc4[nH]3)CC2)cc1`, the Potency entry was “inactive” and the cell number change is 15.8%.

For `CCN(CC)CCN=Cc1c(O)n(CCC2=CCCCC2)c(=O)[nH]c1=O`, the Potency was 23.1 µM (active) and the cell number change was 11.2%.

Turning to `Cc1ccc(-n2c(O)c(/C=N/NC(=O)c3ccncc3)c(=O)[nH]c2=O)cc1`, the Potency result is “inactive” and the cell number change was -2.6%.

Consider `[N-]=[N+]=NCc1cn2cccnc2n1`, for which the Potency result was “inactive” and the cell number change was found to be -11.7%.

In the case of `O=P(O)(O)COc1ccccc1P(=O)(c1ccccc1)c1ccccc1`, the Potency is 16.4 µM (active).

In the case of `CCOC(=O)c1cccc([P+](=O)O)c1`, the Potency result is “inactive” and the cell number change came out at 4.86%.
